# Shown are actives, neighbours in structure and some others; about 2.8% of the full set was active somewhere.
# EWS-Fli block: inhibitors of EWS/Fli oncoprotein transcriptional activity | A673 NR0B1-luciferase reporter, viability-normalised | inhibition, % at 12.6 µM | actives 0.67% (n = 350,000) | AID 651661;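 active = mean inhibition of at least 50% after viability correction, with every replicate also passing that limit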;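 also: firefly luciferase signal divided by Alamar Blue viability fluorescence both relative to DMSO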
# PAX8 inh HTS: PAX8 transcriptional activity inhibition; actives 1.2% (n = 360,000); inhibition, % at 12.6 µM; RMG-I TPO-luciferase reporter, SteadyGlo, 24 h; AID 652154;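 active = mean replicate inhibition at least 60% with every replicate also reaching 60%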;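 also: luciferase light reporting Pax8 driven TPO promoter activity; plate controls were median of neutral control wells for no effect and mitoxantrone controls for full effect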
# TWEAK Fn14 block: inhibitors of TWEAK-Fn14 interaction signaling | TWEAK-stimulated Fn14 reporter cells, luciferase luminescence, 8 h | inhibition, % at 10 µM | actives 2% (n = 360,000) | AID 1159606; in the data active = inhibition above about 50%
# LGR2 antag: inhibitors of bursicon-induced Drosophila LGR2 receptor cAMP signaling; actives 0.35% (n = 380,000); HEK293 LGR2, CRE-luciferase, bursicon-stimulated, 4 h; inhibition, % at 9.99 µM;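 active = drop in luminescence signal, shown as inhibition above about 50% in the replicate tests, limit read from the data, passing the limit was not always enough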;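 also: agonist challenge used bursicon conditioned medium at about half maximal strength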
# TROY NFkB inh: blocks TROY-dependent signaling in reporter cells. Q293 LMP1-TROYcd NF-kB luciferase reporter, 4 h. inhibition, % at 10 µM. actives 0.98% (n = 360,000). AID 1347056;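 active = compounds whose plate-normalised and pattern-corrected inhibition of the luciferase reporter signal at the single screening dose is 50% or more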
# Numbers without * were called inactive; ? = inconclusive; . = not tested or not shown; ! = a repeat was not active.
SMILES,EWS-Fli block,PAX8 inh HTS,TWEAK Fn14 block,LGR2 antag,TROY NFkB inh
CC1(c2ccccc2)CC(C)(C)N2C(=O)/C(=C3\SC(=S)NC3=O)c3cccc1c32 (stereo unspecified),.,-15,70*,10,61*
COc1ccccc1-c1ccc([C@H]2[C@@H](C#N)N(C(=O)C3CC3)[C@H]2CO)cc1,-21,-18,.,-11,.
Cc1cccc(S(=O)(=O)N2CCCCN3[C@H](CO)[C@H](c4ccc(C#CC(C)C)cc4)[C@H]3C2)c1,17,78*,.,7,.
COc1ccc(OC)c(N(CCN2C(=O)c3ccccc3C2=O)C(=O)CCl)c1,?,104*,26,14,-7
C[C@@H]1CN([C@@H](C)CO)C(=O)c2cc(NS(=O)(=O)c3ccccc3)ccc2O[C@@H](C)CCCCO[C@@H]1CN(C)C(=O)c1ccccc1,2,-20,.,-2,.
CC(C)C[C@H](NC(=O)c1[nH]cnc1C(=O)N[C@@H](Cc1ccccc1)C(=O)OC(C)(C)C)C(=O)OC(C)(C)C,11,68*,31,30,2
N#C[C@@H]1[C@@H](c2ccc(-c3ccccc3F)cc2)[C@H](CO)N1C(=O)c1ccccn1,1,4,.,-8,.
CCOCCOC(=O)C(C)Oc1ccc(Oc2ncc(Cl)cc2Cl)cc1 (stereo unspecified),4,71*,8,7,12
Cc1ccnc(N/C=C(/NC(=O)c2ccccc2)C(=O)N/N=C\c2ccc(F)cc2)n1,.,.,101*,.,80*
CCNC(=O)C[C@@H]1CC[C@H]2[C@@H](COc3ccc(NC(=O)c4cccc(OC)c4)cc3C(=O)N2C)O1,1,-5,.,-5,.
COC(=O)c1cn(NC(=O)C2CCC(C)CC2)c(=O)c2ccccc12 (stereo unspecified),.,13,-4,.,2
COc1cc(C(=O)NCC(=O)Nc2c(C)cccc2C)ccc1OCc1ccccc1,5,-17,-5,-11,-27
COC(=O)/C(=C\Nc1ccc(Cl)cc1Cl)NC(=O)c1ccc(OC)cc1,53*,17,13,9,-3
COc1ccc(N(C)C(=O)c2cc3c(s2)-c2ccc(Cl)cc2S(=O)(=O)C3)c(OC)c1,17,35,71*,6,31
C[C@@H]1CCCCO[C@@H](CN(C)C(=O)Nc2ccc(F)cc2)[C@@H](C)CN([C@H](C)CO)C(=O)c2cc(NC(=O)c3ccncc3)ccc2O1,-8,-14,.,.,.
Cn1c(=O)c2c(ncn2CCC(=O)N/N=C/c2ccccc2)n(C)c1=O,-1,14,1,3,-1
COc1ccc(S(=O)(=O)N(C)C[C@@H]2OCCCC[C@H](C)Oc3ccc(NC(=O)Nc4ccc(C(F)(F)F)cc4)cc3C(=O)N([C@@H](C)CO)C[C@H]2C)cc1,5,12,.,5,.
COc1ccc(-c2cc(CCCC(=O)N3CCN(c4ccc(OC)cc4)CC3)no2)cc1,19,8,51*,-8,24
CC(C)CC#Cc1ccc2c(c1)O[C@H](CN(C)C(=O)Cc1ccccn1)[C@H](C)CN([C@H](C)CO)S2(=O)=O,16,.,.,8,.
NNC(=O)CSc1nc(-c2ccccc2)cn1-c1ccccc1,5,-14,63*,-8,72*
Cc1c(C(=O)NCc2ccc3c(c2)OCO3)oc2ccc(S(=O)(=O)N3CCCCCC3)cc12,.,23,49,.,13
COc1ccc(C(=O)Oc2cc(/C=N/NS(=O)(=O)c3ccccc3)ccc2OC)cc1,.,.,-6,.,-2
Cn1ccnc1SCC(=O)NC12CC3CC(CC(C3)C1)C2,.,.,6,.,-4
COc1ccc(-c2cnc3c(c2)C(=O)N([C@H](C)CO)C[C@H](C)[C@@H](CN(C)C(=O)NC2CCCC2)O3)cc1,-6,3,.,3,.
Cc1ccc(S(=O)(=O)N(C)C[C@@H]2OCCCC[C@H](C)Oc3ccc(NS(=O)(=O)c4ccc(Cl)cc4)cc3C(=O)N([C@H](C)CO)C[C@@H]2C)cc1,19,74*,.,33,.
SMILES,EWS-Fli block,PAX8 inh HTS,TWEAK Fn14 block,LGR2 antag,TROY NFkB inh
COc1ccc(NC(=O)Nc2cccc3c2O[C@H](CN(C)C(=O)Nc2ccccc2)[C@H](C)CN([C@@H](C)CO)C3=O)cc1,-2,.,.,-12,.
COc1ccc(OCC(=O)Nn2c(-c3ccc(C)cc3)nc3ccccc3c2=O)cc1,.,13,72*,23,72*
O=C(C[C@@H]1CC[C@H]2[C@@H](COC[C@@H](O)CN2Cc2ccc(Cl)cc2)O1)NCCc1ccccc1,14,31,.,-2,.
CCC(=O)Nc1c(S(=O)(=O)c2ccccc2)c2nc3ccccc3nc2n1C(C)c1ccccc1 (stereo unspecified),5,-7,50*,1,73*
COc1cccc(-c2nnc(SC(C(=O)c3c[nH]c4ccccc34)c3ccccc3)n2C)c1 (stereo unspecified),2,6,51*,5,25
N#CC(=C=[N-])c1nc2ccccc2nc1-[n+]1cccc(NC(=O)c2ccccc2)c1,-12,-7,75*,17,-13
O=C(Nc1ccc2c(c1)[C@H]1C[C@H](CC(=O)N3CCCCC3)O[C@H](CO)[C@H]1O2)C1CCC1,-1,2,.,10,.
Cc1cccc(N2CCCn3c2nc2c3c(=O)n(CCN3CCOCC3)c(=O)n2C)c1,.,.,108*,.,11
Cc1cccc(-n2c(C)cc(C=C3C(=O)c4ccccc4C3=O)c2C)c1,.,.,92*,19,80*
Cc1cccc(C)c1-n1c(C)cc(/C=N\Nc2ccc([N+](=O)[O-])cn2)c1C,.,.,80*,.,.
COc1cc(/C=N/Nc2ccc(C(=O)O)cc2)ccc1O,-29,3,72*,23,27
Cc1noc(C)c1NC(=O)Nc1cccc2c1O[C@H](CN(C)CC1CCCCC1)[C@H](C)CN([C@H](C)CO)C2=O,15,-14,.,-12,.
COc1cccc(CNC(=O)C[C@H]2CC[C@H](NC(=O)C3CCC3)[C@@H](CO)O2)c1,-2,3,.,-19,.
CNC(=S)Nc1ccc(Br)cc1,.,-3,32,3,61*
C[C@@H]1CN([C@@H](C)CO)C(=O)Cc2cc(NC(=O)Nc3ccc(C(F)(F)F)cc3)ccc2O[C@@H]1CN(C)C(=O)Nc1ccc2c(c1)OCO2,68*,?,.,17,.
Cc1noc(C)c1NC(=O)N(C)C[C@H]1Oc2c(NS(=O)(=O)c3cn(C)cn3)cccc2C(=O)N([C@H](C)CO)C[C@H]1C,-2,.,.,-4,.
CCOc1cc(-c2c(C#N)c(N)nc3c2CCc2ccccc2-3)ccc1O,.,-2,75*,12,14
Cc1cc(C)c2nc(N3CCOCC3)c(C#N)cc2c1,5,-3,-4,-5,5
CCOc1ccc(-c2nc(CSCC(=O)NC3CCN(Cc4ccccc4)CC3)c(C)o2)cc1,59*,26,9,10,15
CCCC(=O)N1C[C@@H]2[C@H](c3ccccc31)[C@H](CO)N2C(=O)CC1CC1,10,-15,.,-22,.
Oc1ccc(-c2csc(Nc3ccccn3)n2)cc1,-56,-158,6,-86,-27
Cc1ccc(S(=O)(=O)N(C)C[C@@H]2Oc3ccc(NC(=O)Nc4ccc(F)cc4)cc3CC(=O)N([C@H](C)CO)C[C@@H]2C)cc1,63*,46,.,3,.
CO[C@H](CN(C)C(=O)Nc1ccc(C(F)(F)F)cc1)[C@H](C)CN(Cc1ccccc1Cl)[C@H](C)CO,15,.,.,4,.
COc1cc(CC(NC(C)=O)C(=O)NC2CCN(C(=O)c3ccc(C)cc3)CC2)cc(OC)c1 (stereo unspecified),-7,7,3,1,-12

# From PubChem
